Assay results published in PubChem BioAssay AID602197 (NMMLSC, 2012).
Some of the results follow. Active and inactive are the calls of the source. No stated cut-off is given here; in the data, active means response above about 24%; inactive means the rest.

Assay: V-ATPase regulators in yeast, one dose – S. cerevisiae, pH-sensitive GFP, second cherry-pick, confirmation (AID 602197);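 further: plate controls were vehicle wells for no effect and positive control wells for full effect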
Details: S. cerevisiae pHLuorin cytosolic pH, V-ATPase proton transport; at 10 µM; hits give high values

response, active:
COc1ccc2nc(N3CCN(C(=O)c4ccc([N+](=O)[O-])o4)CC3)sc2c1 36%
CC1=NOC(=O)/C1=C\c1ccccc1 30.5%

response, inactive:
Cc1occc1C(=O)Nc1nnc(C2CCCCC2)s1 3.1%
O=S1(=O)C=C(SCCN2CCCC2)c2ccccc21 -0.88%
CNC(=O)c1csc(Cc2c(Cl)sc3ccc(Cl)cc23)n1 2.33%
COC(=O)c1cc(Oc2ccc(S(=O)(=O)N3CCOCC3)cc2[N+](=O)[O-])cc(C(=O)OC)c1 0.18%
Cc1cc(=O)c2ccc(NC(=O)c3ccccc3)cc2[nH]1 -0.97%
CCCc1cc(=O)[nH]c(SCc2ccc(C#N)cc2)n1 1.04%
CC(=O)N1CCC(N(C(=O)Nc2ccc(Cl)cc2)C(C)C)CC1 2.59%
O=C(COc1cc2oc(=O)c3c(c2cc1Cl)CCC3)NCCCN1CCOCC1 2.9%
N#C/C(C(=O)N1CCOCC1)=C1/SC(Cc2ccc(F)cc2)C(=O)N1c1ccccc1 (centres undefined) 5.79%
COc1ccc(/C=N/NC(=O)c2cccc(C(F)(F)F)c2)cc1 -3.87%
CCc1ccc(CNC(=O)CCc2nc(-c3cccs3)no2)cc1 2.27%
O=C(NCC1CCCCC1)c1cc(S(=O)(=O)N2CCCCC2)ccc1N1CCOCC1 -0.11%
COc1ccc(C(=O)N(Cc2ccccc2)c2ccc(C)cc2)cc1S(=O)(=O)N1CCOCC1 -6.57%
CCOC(=O)N1CCN(CC(=O)n2c(C)c(C)c3ccccc32)CC1 1.66%
O=C(C1=C[C@H](C2CC2)C[C@H](OCc2ccc(CO)cc2)O1)N1CCN(Cc2ccccc2)CC1 1.94%
CCCc1nnc(NC(=O)c2cc(OC)cc(OC)c2)s1 -0.87%
C/C=C/C(=O)OCc1csc(CC(=O)Nc2ccccc2C)n1 -3.22%
CCC(=O)c1ccc(OCC(=O)Nc2ccc(N3CCCCC3)cc2)cc1 -1.55%
Cc1ccc(C(=O)Nc2nc3ccc(Cl)cc3s2)o1 -0.02%
COc1ccc(CCN2C(=O)N(c3ccc(OC)cc3)C(=O)C2CC(=O)Nc2ccc(OC)cc2)cc1 (centres undefined) -1%
COc1ccccc1CNC(=O)COC(=O)c1sc(C)nc1C 1.62%
O=S(=O)(c1ccc(-c2ccno2)s1)N1CCCCC1 -6.9%
